Inconclusive results are not listed. A number with no mark means an inactive call. Activity calls are given as the source filed them. The call rests on the fitted dose curve; in most records, active means well fitted curve in the direction sought with a large enough effect; inconclusive means small, poorly fitted or top-dose-only effect, or another doubt; inactive means no such curve, though single readings can be large; an effect the other way counts as inactive or inconclusive. Bridge positions count the residues as written; N and C are the ends. Square brackets hold non-standard residues; d marks the D form. Side chains are listed from the residue outwards. Peptide text beside a SMILES is read from it. * marks the point of attachment. Phg(4-OMe) = COc1ccc([C@H](N)C(=O)O)cc1; d(aIle) = CC[C@H](C)[C@@H](N)C(=O)O; d(aThr) = C[C@@H](O)[C@@H](N)C(=O)O; NMeF = CN[C@@H](Cc1ccccc1)C(=O)O; Isobutyryl = CC(C)C(=O)*
Experiment: Vero-766 cells viability qHTS against the NCATS CANVASS Library: Counterscreen for Zika virus inhibition assay (AID 1347394); further: nearly all actives have a fitted effect of over 60% in size; further: potency means the concentration at half of the fitted maximal effect
Conditions: Vero 766 viability, CellTiter-Glo luminescence, 72 h; series mostly up to 46.1 µM; activity change, negative = cytotoxic: at the top concentration
Method in brief: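 This cytotoxicity counterscreen uses African green monkey Vero 766 cells in the absence of Zika virus. Compounds are incubated with cells for 72 h, and ATP-based luminescence reports viability.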
On the % scale 0 is the no-effect control and ±100 the full control effect.

Row | SMILES | activity change, negative = cytotoxic [%] | Potency
1 | CC[C@H]1[C@H](C)[C@H](c2cc(OC)c(OC)cc2OC)[C@@H](C)[C@H](c2cc(OC)c(OC)cc2OC)[C@@]12C=C(OC)C(=O)C=C2OC | 4.52 | 
2 | CC(=O)Oc1cc2c(c(OC(C)=O)c1C1CCc3cc(Cl)c(Cl)n31)C(=O)n1c-2cc(Cl)c1Cl (stereo not given) |  | 9.33 µM (active)
3 | COc1cc2c(cc1OC)[C@@H](c1ccc3c(c1)OCO3)C(C)C(C)C2=O (stereo not given in full) | -14.7 | 
4 | C/C=C(/C)c1c(Cl)c(O)c(C)c2c1Oc1c(Cl)c(O)c(Cl)c(C)c1C(=O)O2 |  | 7.41 µM (active)
5 | CC(C)C[C@@H]1c2c(O)c(C=O)c(O)c(C=O)c2O[C@]2(C)C=C[C@@H](C(C)C)C[C@H]12 | -10.2 | 
6 | C[C@H]1C=C[C@H]2CCCC[C@@H]2[C@H]1C(=O)[C@H]1CC2=C(C(=O)O)CCN2C1=O | -5.34 | 
7 | C/C=C(/C)c1c(Cl)c(OC)c(C)c2c1Oc1c(Cl)c(O)c(Cl)c(C)c1C(=O)O2 |  | 3.71 µM (active)
8 | C/C(=C\CC[C@@H](C)[C@H]1CC[C@]2(C)C3=CCC4C(C)(C)[C@@H](O)C[C@@H](O)[C@]4(C)C3[C@H](O)C[C@@]12C)CO (stereo not given in full) |  | 33.1 µM (active)
9 | COC12OC1(C13OC1(OC)C(=O)c1cc4cc(C)oc(=O)c4c(O)c1C3O)C(O)c1c(cc3cc(C)oc(=O)c3c1O)C2=O (stereo not given) |  | 23.4 µM (active)
10 | CO[C@H]1[C@@H](OC(=O)/C(C)=C\[C@@H]2O[C@@H]2[C@H]2O[C@H]2C)[C@H](O)[C@H](OCC23C[C@@H]4[C@H](C)CC[C@H]4C4(C=O)CC2C=C(C(C)C)C34C(=O)O)O[C@@H]1C (stereo not given in full) | -14.6 | 

Experiment: qHTS for inhibitors of Wild type Zika virus screened against the NCATS CANVASS Library (AID 1347396);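 further: ATP luminescence of surviving cells so rescue from viral cell killing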
Conditions: Vero cells, Zika virus CPE, CellTiter-Glo, 72 h; series mostly up to 45.9 µM; activity change, negative = antiviral: at the top concentration
Method in brief: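 Protection against wild-type Zika cytopathic effect is measured in African green monkey Vero 766 cells exposed to an 11-point compound series. Surviving cells are quantified by CellTiter Glo luminescence after 72 h.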

Row | SMILES | activity change, negative = antiviral [%]
11 | CC(C)=CCC[C@]12c3cc4c(cc3CC[C@@]1(C)[C@H](C)CC[C@@H]2O)[nH]c1ccccc14 | 19.6
12 | C=C1CC[C@@H](Br)C(C)(C)[C@]12CC=C(C)C(=O)C2 | 5.92
13 | C=C[C@@]1(C)CC[C@@H]([C@H](C)C(=O)/C=C/C(C)(C)O)O1 | 22.9
14 | O=C1CC2OCC=C3CN4C5CC3C2[C@@H]2N1c1ccccc1[C@]52C[C@@H]4C1=C[C@H]2C3CC4N(CC[C@@]45c4ccccc4N(C1=O)[C@@H]25)C/C3=C/CO (stereo not given in full) | 43.8
15 | C=C1CC[C@@H](O[C@H]2C[C@@](O)([C@H](C)NC(=O)c3[nH]c(C)c(Cl)c3Cl)[C@H](O)[C@@H](C)O2)[C@@H]2C=C[C@H](C)C(/C(O)=C3/C(=O)[C@H](C(C)C)N([C@@H]4O[C@H](C)[C@H](OC(N)=O)[C@H](OC(C)=O)[C@@H]4OC)C3=O)[C@@H]12 (stereo not given in full) | 19.3
16 | CC[C@H](C)[C@H]1NC(=O)[C@@H](NC(=O)C(C)C)[C@@H](C)OC(=O)[C@H](COC(=O)CNC(C)=O)NC(=O)[C@@H]([C@@H](C)O)NC(=O)[C@H](Cc2ccccc2)N(C)C(=O)[C@H](c2ccc(OC)cc2)NC1=O (Isobutyryl-T[d(aIle)][Phg(4-OMe)][NMeF][d(aThr)]S([Gly-Ac]); ester 1-C) | -7.29
17 | Cc1occ2c1C(=O)c1c(cc(O)c(O)c1O)C2=O | 47.1
18 | C=CC(CCCCC)C1C(=O)NC(=O)C1C(=O)C1C2C(C)CC(C(=O)O)CC2CC1(O)C(=O)/C=C/C (stereo not given) | 36.4
19 | C[C@]12CCC[C@](C)(C(=O)O)[C@@H]1CC[C@@]1(C)c3cocc3CC[C@H]21 | 2.69
20 | C[n+]1cc2cc(C(N)=O)[nH]c3c(=N)c(Cl)c(N)c1c23 | 16.9
21 | C/C1=C/[C@@H](C)[C@H](O)[C@@H](O)/C=C/CC/C=C/C(=O)O[C@@H]1[C@H](C)C(=O)CCCC1CC(=O)NC(=O)C1 | 8.23
22 | COc1cc2c(cc1OC)[C@@H](c1ccc3c(c1)OCO3)C(C)C(C)C2=O (stereo not given in full) | -3.09
23 | CC(C)C[C@@H]1c2c(O)c(C=O)c(O)c(C=O)c2O[C@]2(C)C=C[C@@H](C(C)C)C[C@H]12 | -3.45
24 | C/C=C(/C)c1cc(O)c(C)c2c1Oc1cc(O)cc(C)c1C(=O)O2 | -25
25 | CC(C)[C@]12CC[C@@]3(C)[C@H](C)CC[C@H](O)[C@@]3(CC1)c1cc3c(cc12)[nH]c1ccccc13 | 63.7

— PubChem BioAssay (NCATS)
